# Reference: PubChem BioAssay (EPA / NIEHS)
# Activity calls are given as the source filed them. The calls were made as follows: active = hit-call score of the fitted dose curve at least 0.9, where 1 is the maximum; inactive = score below 0.9.
# Experiment: BSK_SAg_SRB: Viability Assessment in the BioMAP Diversity Plus: SAg Assay (AID 2283096);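 also: cells read one day after compound addition; hits may be either gain or loss of signal compared with DMSO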
# Conditions: primary human HUVEC with PBMC
# Method: BSK_SAg is a cell-based, multiplexed-readout assay that uses umbilical vein endothelium and peripheral blood mononuclear cells, a human vascular primary cell co-culture, with measurements taken at 24 hours after chemical dosing in a 96-well plate.BSK_SAg_SRB is an assay component measured in the BSK_SAg assay. It measures protein content, a form of viability reporter, as detected with absorbance signals by Sulforhodamine staining technology.Data from the assay component BSK_SAg_SRB was analyzed into 1 assay endpoint. This assay endpoint, BSK_SAg_SRB, was analyzed with bidirectional fitting relative to DMSO as the negative control and baseline of activity. Using a type of viability reporter, gain or loss-of-signal activity can be used to understand changes in the signaling. Furthermore, this assay endpoint can be referred to as a primary readout, because this assay has produced multiple assay endpoints where this one serves a signaling function. To generalize the intended target to other relatable targets, this assay endpoint is annotated to the cell morphology intended target family, where the subfamily is cell conformation.
# The levels of cell surface (or secreted, indicated by the prefix "s") biomarker endpoints were measured by ELISA. Overt cytotoxicity to cells in confluent adherent cultures (all systems other than the BT system) was assessed by measuring total protein levels using sulforhodamine B (SRB) staining in parallel cultures at the time of biomarker measurements, indicated as SRB endpoints. For proliferation assays for adherent cell types, individual cell types are cultured at sub-confluence and relative cell numbers quantified by SRB staining at time points optimized for each system (48 h: 3C and CASM3C systems; 72 h: BT and HDF3CGF systems; 96 h: SAg system). SRB was performed by staining cells with 0.1% SRB after fixation with 10% TCA and reading wells at 560 nm.Viability and proliferation of PBMC (T cells) was quantified by Alamar Blue reduction for the SAg and BT systems. For PBMC viability (referred to as PBMC Cytotoxicity within the assay endpoint names), cells were plated (75,000/well in a 96-well plate) and then chemical samples added for 1 h before addition of activators, SEB and TSST-1 (20 ng/mL final concentration each). Cells were incubated for 90 h. Then, Alamar Blue (20 uL/well) (Invitrogen, Cat DAL1100) was added for 6 h, and the plates were read with a fluorescence microplate reader at 546/580 nm (excitation/emission). For PBMC proliferation, cells were plated and activated as above but incubated for only 16 h prior to addition of Alamar Blue. Plates were read after 6 h.
SMILES,outcome,AC50
OCCCCO,inactive,–
O=[N+]([O-])c1cccc2ccccc12,inactive,–
CCOC(=O)CC(=O)CCl,inactive,–
CC1(C)[C@H](C(=O)O[C@H](C#N)c2cccc(Oc3ccccc3)c2)[C@@H]1/C=C(\Cl)C(F)(F)F,inactive,–
O=C(CCl)NCO,inactive,–
CCOP(=O)(OCC)SCCSCC,inactive,–
CN(C)C(=S)S,inactive,–
CC(C)O.CC(C)O.OCCN(CCO)CCO.OCCN(CCO)CCO.[Ti],inactive,–
CCOP(=O)(OCC)OC(=CCl)c1ccc(Cl)cc1Cl,inactive,–
CCCCCCCCCCCCN(C)C,inactive,–
Oc1c(Cl)cc(Cl)cc1Cl,inactive,–
O=C1C=CC(=O)c2ccccc21,–,5.33 µM (active)
CC(C=O)Cc1ccc2c(c1)OCO2 (stereo not given),inactive,–
[Cl][Sn]([c]1ccccc1)([c]1ccccc1)[c]1ccccc1,–,0.337 µM (active)
Cc1cc(Cl)ccc1N,inactive,–
CCC(C)(C#N)N=NC(C)(C#N)CC (stereo not given),inactive,–
CCOP(=S)(OCC)SCS(=O)(=O)C(C)(C)C,inactive,–
CCOC(=O)CCN(SN(C)C(=O)Oc1cccc2c1OC(C)(C)C2)C(C)C,inactive,–
C[C@]12CC[C@@H](O)C[C@@H]1CC[C@@H]1[C@@H]2CC[C@]2(C)C(=O)CC[C@@H]12,inactive,–
Clc1cccc(Cl)c1,inactive,–

SMILES,outcome,AC50
CC(C)N(C(=O)CCl)c1ccccc1,–,33.8 µM (active)
O=S(=O)(C(Cl)(Cl)Cl)C(Cl)(Cl)Cl,–,3.74 µM (active)
Cc1ccccc1OP(=O)(Oc1ccccc1)Oc1ccccc1,–,31.6 µM (active)
C=CC(Cl)CCl (stereo not given),inactive,–
COc1ccccc1N,inactive,–
Nc1c(Oc2ccccc2)cc(O)c2c1C(=O)c1ccccc1C2=O,–,2.22 µM (active)
CC(C)(C)c1ccccc1O,inactive,–
N#CCCC(Br)(C#N)CBr (stereo not given),–,11.5 µM (active)
Cc1c([N+](=O)[O-])c(C)c([N+](=O)[O-])c(C(C)(C)C)c1[N+](=O)[O-],inactive,–
Cc1cccc(OP(=O)(Oc2cccc(C)c2)Oc2cccc(C)c2)c1,inactive,–
OCCN(CCO)CCO,inactive,–
Cc1cc(C(C)(C)c2ccc(O)c(C)c2)ccc1O,inactive,–
CCN(CC)C(=O)C(Cl)=C(C)OP(=O)(OC)OC,inactive,–
Cc1cc(Cl)ccc1OC(C)C(=O)O (stereo not given),inactive,–
Cc1cc(C)cc(C)c1,inactive,–
Oc1c(Br)cc(Br)cc1Br,–,31.7 µM (active)
Clc1cccc(Cl)c1Cl,inactive,–
O=C(O)COc1cc(Cl)c(Cl)cc1Cl,inactive,–
O=C(Cc1ccccc1)OCCc1ccccc1,inactive,–
O=C(O)C1(c2ccc3c(c2)OC[C@H](Cc2ccc(-c4ccccc4)cc2)[C@H]3O)CCCC1,–,27.3 µM (active)
